The source of these data is PubChem BioAssay AID651550 (National Center for Advancing Translational Sciences (NCATS), 2012).

Structures are written as SMILES. Hit rate of the full screen: of about 360,000 compounds, about 1,100 (0.31%) were called active. Shown is part of a subset that was picked to be rich in actives. Values without a mark were called inactive. No stated cut-off is given here; in the data, active means activity change below about -80%; inconclusive means mostly about -51% to -80%; inactive means weaker than that.
On the % scale 0 is the no-effect control and ±100 the full control effect.

In the assay the target is RAC-alpha serine/threonine-protein kinase (Homo sapiens) (UniProt P31749). Description: HTS Assay for Inhibitors of Akt Phophorylation: Primary Screen. Particulars: Neuro2A IGF-stimulated pAkt S473 HTRF, 20 min; at 50 µM, active compounds read low. The text has this:
The serine/threonine protein kinase Akt (protein kinase B) regulates various cellular processes, including cell survival, growth, proliferation, migration and differentiation. It has been well established that Akt is activated through two essential steps involving membrane translocation and phosphorylation. Cytosolic Akt is recruited to the plasma membrane via the interaction between the PH domain and membrane PIP3 produced by phosphoinositide-3 kinase (PI3K) upon growth factor receptor stimulation. The membrane-Akt interaction results in conformational changes of Akt, enabling its activation through phosphorylation at T308 in the kinase domain and at S473 in the C-terminal hydrophobic motif by PDK1 and mTOR-rictor complex (mTORC2), respectively. […] These findings indicate that S473 phosphorylation, as an important modulator of Akt activation, may be a valuable drug target for cell growth, survival, proliferation and differentiation. These inhibitors also may have significant therapeutic potential with fewer side effects, especially for the conditions involving hyperactive Akt signaling, such as cancer and Alzheimer's disease.
To this end, a miniaturized assay was developed to be screened against the Molecular Libraries Small Molecule Repository (MLSMR).
NIH Chemical Genomics Center [NCGC]
NIH Molecular Libraries Probe Centers Network [MLPCN]
Assay Submitter (PI): Hee-Yong Kim, National Institute on Alcohol Abuse and Alcoholism
3 uL of Neuro2A cell suspension in DMEM containing 0.5% FBS and […] antibiotics mix was plated in a white solid bottom tissue culture-treated 1536-well plate (Greiner Bio-One, Monroe, NC) at 4,500 cells per well and incubated overnight at 37 deg C. 23 nL/well of compound solutions in DMSO was added with Pintool transfer (Kalypsis, San Diego, CA) at single […] final concentration. Then, the cells were stimulated with 1.5 uL of IGF (6 nM final concentration) and incubated at 37 deg C for 20 min. The reaction was terminated by the addition of 1.5 uL blocking reagent mixed with lysis buffer (1:25 correspondingly) provided with HTRF(R) Phospho Akt (Ser473) kit (Cisbio US, Bedford, MA), with following incubation for 50 min at ambient temperature. The detection HTRF conjugates from the kit were prepared according to the protocol, pre-mixed 1:1 prior to dispensing, and 2 uL/well was added with BioRAPTR FRD dispenser (Beckman Coulter). The assay plates were incubated for 24 hours at ambient temperature, and the HTRF fluorescence was measured using Envision plate reader (PerkinElmer) with excitation at 330nm, emission at 615nm (Eu(3)-Cryptate donor signal) and 665nm (d2 acceptor signal). The ratio of […] was calculated for each well.
In the case of `CC(C)(C)n1nnnc1C(c1ccc2ncccc2c1)N1CCSCC1` (centres undefined), the activity change result was “inactive”. `O=C(CCCn1c(=O)oc2ccccc21)Nc1cccnc1`: the activity change is 5.91%. To `OCCC#Cc1ccc(N2C(c3ccsc3)=Cc3ccc(F)cc3C2c2c[nH]c3ccccc23)cc1` (centres undefined) belongs “inactive”. With `O=C(C(Cc1ccccc1)n1cccc1)N1CCN(C2CCCCC2)CC1` (centres undefined) the entry was “inactive”; with `O=C1c2oc3ccccc3c(=O)c2C(c2cccc(O)c2)N1c1ccccn1` (centres undefined), “inactive”; with `CCN1C(=O)/C(=C\N2CCOCC2)SC1=S`, “inactive”. `C=CCNc1nnc(C)c2ccccc12`: the activity change is -110% (active). With `Cc1cccc(-n2c(Cc3cc(=O)[nH]c(=O)[nH]3)nnc2SC(C)C)c1` the entry was “inactive”. Turning to `N#Cc1c(NC(=O)CSc2nc3ccccc3c(=O)n2Cc2ccco2)sc2c1CCCC2`, the activity change was -91.1% (active). With `COC(=O)C[C@H]1C=C[C@@H](NS(=O)(=O)c2ccc(C)cc2)[C@@H](CO)O1`, the activity change entry is “inactive”. `O=C(NCc1ccccc1)C(c1ccc(F)cc1)N1CCN(C(=O)C2CCCO2)CC1` (centres undefined): the activity change entry is “inactive”. As to `C=CCC1(C(=O)N(C)Cc2ccccc2)CCN(C(=O)OC(C)(C)C)CC1`, the activity change result is “inactive”. Consider `O=C(Nc1ncc2c(n1)CC(c1ccco1)CC2=O)c1ccc(Cl)cc1` (centres undefined), for which the activity change result is “inactive”. As for `COc1nc(OC)nc(N(C)CCO)n1`, the activity change is -113% (active). Regarding `Cc1ccc(F)cc1NC(=O)Cc1nn(C)c(=O)c2ccccc12`, the activity change was -106% (active). On to `Cc1cccc(C)c1NC(=O)C(c1cccc(F)c1)N1CCN(C)CC1` (centres undefined), for which the activity change result was “inactive”. For the molecule `Cc1ccccc1NC(=O)c1ccccc1`, the activity change is -122% (active).

For the molecule `O=C(c1cc2cc(Br)cc(Br)c2oc1=O)N1CCOCC1`, the activity change entry is “inactive”. Consider `O=C(Nc1ccc2c(c1)C(=O)OC2)Nc1cccc2ccccc12`, for which the activity change entry was “inactive”.

Consider `O=C(NCc1ccccc1)[C@H]1C[C@@H]1[C@H](NP(=O)(c1ccccc1)c1ccccc1)c1ccccc1`, for which the activity change result is “inactive”.

With `O=C(O)CCN1C(=O)CC2(CCCCC2)C1=O`, the activity change is -117% (active). As for `Brc1ccc(-c2csc(N/N=C/c3cccnc3)n2)cc1`, the activity change result is “inactive”. With `COCCNC(=O)C1C(=O)Nc2ccccc2C(=O)N1c1ccc2c(c1)OCCO2` (centres undefined) the entry was “inactive”; with `N#Cc1nc(Cc2ccccc2)oc1NCCc1ccccc1`, -105% (active); with `CN(c1cccc(NC(=O)c2ccc(CN3CCc4ccccc4C3)cc2)c1)S(C)(=O)=O`, “inactive”.

For the molecule `O=C(CN1C(=O)NC2(CCCCCC2)C1=O)NC1CC1`, the activity change result was “inactive”. On to `Cc1nc2cc(NC(=O)CSc3nc4c(C)cccc4cc3C#N)ccc2s1`, for which the activity change is -95.1% (active). `CC(NCCO)C(=O)C12CC3CC(CC(C3)C1)C2` (centres undefined): the activity change result was “inactive”. As to `O=c1[nH]n2c(=O)c3c([nH]c2c1N=Nc1ccccc1)CCC3`, the activity change result was “inactive”.

Regarding `CC(=O)c1c(C)[nH]c(C(=O)N2CCN(S(=O)(=O)c3ccc(F)c(F)c3)CC2)c1C`, the activity change result is “inactive”. With `Cc1c(Br)c([N+](=O)[O-])nn1C(C)C(=O)Nc1nccs1` (centres undefined) the figure was -109% (active); with `COc1ccccc1N1CCN(C(=O)CSc2ncnc3c2cnn3-c2ccc(C)c(C)c2)CC1`, “inactive”; with `COC(=O)[C@@]12C[C@@H](CC(=O)NCCCCc3ccccc3)C(=O)N(CCc3ccc(OC)c(OC)c3)C1=CCC(C)(C)C2`, “inactive”. To `COC(=O)c1c(C)[nH]c(C(=O)/C=C/c2ccc(Cl)cc2)c1C` belongs “inactive”; to `COc1ccccc1P(=O)(c1ccccc1)c1ccccc1NC(C)=O` (centres undefined), “inactive”. Consider `COc1ccc(C2CC(=O)Nc3sc(=N)c4c(N)c(C#N)c(N)nc4c32)cc1OC` (centres undefined), for which the activity change entry was “inactive”. In the case of `FC(F)(F)c1cccc(-c2nc3ccccc3n2C(c2ccccc2)c2nc3ccccc3[nH]2)c1` (centres undefined), the activity change result was “inactive”. With `CCc1cccc(NC(=S)N(CCN(C)C)C2CCN(C(C)C)CC2)c1`, the activity change result was “inactive”.

`COc1ccc(NC(=O)C(c2ccncc2)n2c(=O)c(-c3cc4ccccc4[nH]3)nc3ccccc32)cc1` (centres undefined): the activity change entry was “inactive”.

For the molecule `Cc1ccc(-c2nc(C#N)c(NCCCn3ccnc3)o2)cc1`, the activity change entry was “inactive”. As for `COC(=O)c1ccc2nc(-c3ccc(F)cc3)c(Cc3ccc(C)cc3)n2c1`, the activity change result is “inactive”. As to `COc1ccc(C(C(=O)Nc2c(C)cccc2C)N2CCN(c3ccc(C)cc3)CC2)cc1` (centres undefined), the activity change result is “inactive”. On to `Cc1ccc(S(=O)(=O)N2C[C@H]3n4c(=O)ccc(=O)n4C[C@H](OC(=O)NC4CCCC4)[C@@]3(O)C2)cc1`, for which the activity change entry was “inactive”.

Regarding `CCC(C)CN1C(=O)CN(S(C)(=O)=O)CC1(C)C(=O)Nc1ccc2c(c1)OCCO2` (centres undefined), the activity change result is “inactive”. On to `c1ccc(CSc2ncnc3c2sc2nc(N4CCOCC4)c4c(c23)CCCC4)cc1`, for which the activity change is -92.8% (active).

`Nc1nc2ncccn2c1-c1ccccc1`: the activity change result is “inactive”. Consider `CCOC(=O)C=Cc1ccc(C(=O)OCC)[nH]1`, for which the activity change entry is “inactive”.

Consider `FC(F)(F)c1cnc(Oc2ccccc2-c2nnc(-c3ccc(Cl)cc3)o2)c(Cl)c1`, for which the activity change is -102% (active). Regarding `COc1ccccc1NC(=O)C1CCCN1S(=O)(=O)c1ccc(Cl)cc1` (centres undefined), the activity change entry is “inactive”. For the molecule `COC(=O)[C@@]12C[C@@H](CC(=O)NCCCCc3ccccc3)C(=O)N(Cc3ccccc3)C1=CCC(C)(C)C2`, the activity change entry was “inactive”. For the molecule `Nc1ccc(N=Nc2ccccc2Cl)c(N)n1`, the activity change result was “inactive”.

For `Cc1ccc2c(C)c(C(=O)N3CCN(c4ccncc4)CC3)oc2c1C`, the activity change entry was “inactive”. Consider `CSCCC(C(=O)NC(C)(C)C)n1c(-c2ccccc2)nc2ccccc21` (centres undefined), for which the activity change result was “inactive”. `CCCCC[C@H](C)N1C[C@@H](COCc2ccccc2)Oc2cc(N3CC[C@@H](N(C)C)C3)ccc2S1(=O)=O`: the activity change entry was “inactive”.

For `Cn1cnc(S(=O)(=O)N2C[C@@H](O)COC[C@@H]3O[C@H](CC(=O)NC4CCC4)CC[C@H]32)c1`, the activity change entry was “inactive”. For the molecule `c1ccc(COc2nsnc2N2CCOCC2)cc1`, the activity change entry is “inactive”. Turning to `COc1cccc(N(C(=O)CNC(=O)c2ccco2)C(C(=O)NC2CCCCC2)c2cccnc2)c1` (centres undefined), the activity change result was “inactive”.

Take `CN1OC[C@@H]2CN[C@H](c3ccc(-c4ccccc4)cc3)C[C@@H]21`: the activity change entry was “inactive”. Turning to `O=C(Cc1cccs1)Nc1ccc([N+](=O)[O-])cc1`, the activity change result was “inactive”.

On to `NS(=O)(=O)c1ccc(NC(=S)NC(=O)c2cccnc2)cc1`, for which the activity change entry is “inactive”. Take `COc1ccc(OCC(=O)NCCc2ccc(S(N)(=O)=O)cc2)cc1`: the activity change was -119% (active). For `CCOC(=O)NC(=O)CSc1nnc(SCCC(=O)O)s1`, the activity change entry was “inactive”. On to `CCOC(=O)N1CCN(C(=O)C[C@@H]2C[C@@]3(C(=O)OC)CC(C)(C)CC=C3N(Cc3ccco3)C2=O)CC1`, for which the activity change result is “inactive”.

On to `CCOC(=O)C1C(C)C(C(C)(C)C)N(S(=O)(=O)c2ccc(C)cc2)C1c1ccccc1` (centres undefined), for which the activity change result was “inactive”.
